High-throughput results: PubChem, National Center for Advancing Translational Sciences (NCATS)
PNC inhibitor = High Content Assay for Compounds that inhibit the Assembly of the Perinucleolar Compartment; PC3M PTB-GFP, PNC prevalence imaging, 16 h; hits give low values; activity change (PNC), negative = inhibition, % at 10 µM; 3.1% of 140,000 active; AID 2417, 2010;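 active = readout at or below -70, meaning at least 70% loss of cells showing the perinucleolar compartment, a nuclear body marking cancer cells; inconclusive = readout between -30 and a set limit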
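Read-out is percentage of cells bearing a perinucleolar compartment, from automated 20x imaging of fixed, Hoechst-stained PC3M PTB-GFP cells. Cells were seeded 4 h, then exposed 16 h to compound (23 nl of library stock) in duplicate plates.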
HPGD block = qHTS Assay for Inhibitors of HPGD (15-Hydroxyprostaglandin Dehydrogenase). 4.3% of 150,000 active. 15-hydroxyprostaglandin dehydrogenase [NAD(+)] (Homo sapiens), P15428. purified HPGD, NADH fluorescence kinetic, PGE2 substrate. Potency, µM, most hits filed as inhibitors
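20 nM HPGD preincubated 15 min at room temperature with compound in 50 mM Tris-HCl pH 8, 0.01% Tween 20. Started with 1 mM NAD+ and 30 uM prostaglandin E2; NADH fluorescence (360/450 nm) read 5 times over 30-s intervals, last minus first.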
ALDH1A1 block = qHTS Assay for Inhibitors of Aldehyde Dehydrogenase 1 (ALDH1A1). Purified ALDH1A1, NADH fluorescence, propionaldehyde substrate. Potency, µM (series often up to 75.3 µM), usual class: inhibitors. 7.3% of 220,000 active
Target sequence (P00352 whole entry, looked up): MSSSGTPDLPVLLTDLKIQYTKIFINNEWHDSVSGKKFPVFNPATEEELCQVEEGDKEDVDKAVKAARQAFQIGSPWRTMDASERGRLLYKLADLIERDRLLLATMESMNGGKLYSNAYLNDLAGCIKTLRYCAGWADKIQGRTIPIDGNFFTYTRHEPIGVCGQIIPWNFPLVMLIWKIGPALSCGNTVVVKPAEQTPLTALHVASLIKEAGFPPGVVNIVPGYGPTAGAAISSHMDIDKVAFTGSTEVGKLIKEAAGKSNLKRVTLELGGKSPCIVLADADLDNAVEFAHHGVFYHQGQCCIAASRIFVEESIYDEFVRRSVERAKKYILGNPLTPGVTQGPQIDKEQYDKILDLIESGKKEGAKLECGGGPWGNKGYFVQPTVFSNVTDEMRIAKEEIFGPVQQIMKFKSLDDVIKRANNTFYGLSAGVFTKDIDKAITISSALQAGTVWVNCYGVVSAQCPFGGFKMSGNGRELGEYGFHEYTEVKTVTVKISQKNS
Numbers stand for hits; i = inactive; ? = inconclusive; nt = not tested or not shown; [ ] = remark or other dose. Compounds with a hit are over-represented: about 11% of the library has one in this group of screens. Unless noted, calls follow the shape of the dose curve; as a rule, active = well fitted inhibition curve with a large enough effect (not every such curve was filed as active); inconclusive = small, poorly fitted or top-dose-only effect, or another doubt; inactive = no such curve, though single readings can be large or run the other way.

SMILES | PNC inhibitor | HPGD block | ALDH1A1 block
O=C1NC(N2CCOCC2)=N/C1=C/c1ccc2c(c1)OCO2 | nt | nt | i
CC1(C)Cc2c(sc(NC(=O)c3ccco3)c2C#N)CO1 | ? | i | ?
Nc1nonc1C(=O)NCCNS(=O)(=O)c1ccc(F)cc1 | i | i | i
COCCNC(=O)/C(C#N)=C/C=C/c1ccccc1 | nt | nt | i
CCCCn1nnnc1SCC(=O)Nc1sc2c(c1C#N)CCCC2 | i | i | 28µM
CCOc1ccc2nc(CN3CCN(Cc4ccsc4)C(CCO)C3)ccc2c1 (stereo unspecified) | nt | nt | i
CC(=O)O[C@H]1C2OC(=O)C(C)=C2[C@@H]2OC(=O)[C@]3(CCC4OC41C)OC23 (stereo partly specified) | -118.9 | i | i
CC(Oc1ccc(Cl)cc1Cl)C(=O)NN=C1CCN(C)CC1 (stereo unspecified) | i | i | 2.51µM
O=C1NC(c2ccccc2)C(C(=O)c2cccs2)C(O)(C(F)(F)F)N1 (stereo unspecified) | i | i | ?
CC1CC(=O)NN=C1c1ccc(N(C)C)c([N+](=O)[O-])c1 (stereo unspecified) | i | i | ?
CC(C)CN(CC#N)CC(C)C | nt | i | i[13.5 µM]
O=C(O)C1Nc2c(O)cccc2C2C=CCC12 (stereo unspecified) | i | i | i
CCOC(=O)C1=C(O)c2ccccc2C(=O)/C1=C\c1ccc(CC)cc1 | i | 0.891µM | 18.9µM
Cc1c(O)ccc2c(O)c(NC(=O)c3ccc4c(c3)CCC(C)(C)O4)c(=O)oc12 | nt | nt | i
Cc1cc(SCC(=O)OCC(=O)NCC2CCCO2)c(C)cc1Br (stereo unspecified) | nt | nt | i
CN(C)c1ccc(-c2noc(C3CCN(S(=O)(=O)c4cccc(Cl)c4)CC3)n2)cc1 | i | ? | ?
Cc1ccccc1-c1ccc(C(=O)Nc2cccc(F)c2)o1 | i | i | ?
CC(=O)c1ccc(NS(=O)(=O)c2ccc(C)cc2)cc1 | ? | ? | i
C[C@H](C[C@H](N)C(=O)O)C(=O)O | nt | i | i
COc1cccc(CNc2ccc(C)c(Cl)c2)c1 | nt | nt | i
CCOC(=O)C1=C(C)NC(C)=C(C(=O)OCC)C1C(=O)OCC(=O)N1CCc2ccccc21 | -99.2 | i | i
O=C(CSCc1ccc([N+](=O)[O-])cc1)Nc1ccccc1C(=O)O | nt | nt | i
CC(Oc1ccc(Cl)cc1Cl)C(=O)N/N=C1\CCCc2ccccc21 (stereo unspecified) | i | i | i
CCN(Cc1ccccc1)c1ccc(/C=N/NS(=O)(=O)c2cccc([N+](=O)[O-])c2)cc1 | i | i | 6.3µM
C=Cc1ccccc1Cl | nt | i | ?
SMILES | PNC inhibitor | HPGD block | ALDH1A1 block
O=C(Nc1ccccc1N1CCOCC1)c1cccnc1Cl | nt | nt | i
CN1CCN(CCCCC(=O)c2ccccc2)CC1 | ? | i | i
C/C(N)=C(/C#N)C(=O)CSc1nnnn1-c1ccc(C)cc1C | -133 | i | ?
C/C(=N/NC(=O)c1ccoc1C)c1ccc(NC(=O)C2CCCC2)cc1 | -87 | i | i
Cc1nc(-c2ccc(NC(=O)CC(C)C)cc2)cs1 | i | i | ?
FC(F)(F)c1ccccc1-c1ccc2ncnc(NC3CCNCC3)c2c1 | nt | i | i
CCCN1C(=O)/C(=C/c2ccc(N3CCCC3)c(C)c2)NC1=S | ? | i | 0.224µM
O=C(Cc1ccc(-n2cccc2)cc1)NCc1cccs1 | -106 | nt | i
CCOc1cc(N2CCOCC2)c(OCC)cc1NC(C)C(=O)N1CCC(C)CC1 (stereo unspecified) | ? | nt | 11.2µM
C=C1c2cccc(OC)c2O[C@H](C(=O)OCC)[C@@H]1CCC(C)C | nt | i | ?
Cn1c(SCC(=O)Nc2sc3c(c2C#N)CCC3)nnc1C1COc2ccccc2O1 (stereo unspecified) | -81 | i | i
CC(C)C(=O)Nc1nc2ccc(S(C)(=O)=O)cc2s1 | nt | nt | i
Cn1cnnc1SCC(=O)NCCc1ccc(Cl)cc1Cl | nt | nt | i
CC(C)c1ccc(C2NC(=O)NC3=C2CCc2ccccc23)cc1 (stereo unspecified) | i | ? | ?
Cc1ccc(C)n1NC(=O)c1cccs1 | -117 | i | i
CCOC(=O)N1CCN(S(=O)(=O)c2ccc(OCC(=O)OC)cc2)CC1 | i | i | i
CCC(C)NCCOCCOc1ccc(Cl)cc1Br (stereo unspecified) | nt | nt | i
COC(=O)C/C=C\[C@@H](C)[C@@H]1C=C[C@H](OC(C)=O)[C@H](COC(C)=O)O1 | nt | nt | i[13.5 µM]
